The list is not random: actives were taken first. Their share in the collection is about 19%.
HepG2 viability: counter-screen for TGF-b inhibitors: cytotoxicity in HepG2 cells | HepG2 CAGA-GFP viability, ATP luminescence, 18 h | 410,000 tested, 0.76% active | Potency, µM (doses to about 46.1 µM), for inactives: top-dose activity change, negative = cytotoxicity, most hits filed as cytotoxic; further: potency means the concentration at half of the fitted maximal effect
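CellTiter-Glo luminescence gave cytotoxicity after 18 hours at 37 degrees C. The cells were HepG2 CAGA-GFP in 1% FBS DMEM, stimulated with 500 pg/mL TGF-beta after compound addition. %Activity was normalised to no-cell wells (complete cell-killing) and DMSO (no toxicity), and curves were fitted and classified.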
IL1B secr inh: inhibitors of inflammasome signaling (IL-1 beta secretion); activity change, % at 57.5 µM; 360,000 tested, 4.7% active; THP-1 LPS/ATP IL-1B secretion, AlphaLISA, 16 h; stronger effect = lower value; in the data active means activity change below about -50%; inconclusive means mostly about -30% to -49%; further: on the % scale 0 is the no-effect control and ±100 the full control effect
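THP-1 cells pretreated 1 hr with compounds (up to 57.5 uM final), then stimulated with LPS (250 ng/mL final) plus ATP (1.25 mM final); secreted IL-1B measured by AlphaLISA after 16 hr, decreased signal indicating inhibition.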
DT40 TDP1 CPT: DT40-hTDP1 cell growth loss with CPT; chicken DT40 Tdp1-/-;hTDP1 cells + 20 nM CPT, ATP luminescence, 48 h; Potency, µM (top dose mostly 46.2 µM), for inactives: top-dose activity change, negative = growth inhibition, most hits filed as inhibitors; 420,000 tested, 12% active; AID 686979; further: potency means the concentration at half of the fitted maximal effect; on the % scale 0 is the no-effect control and ±100 the full control effect; nearly all actives have a fitted effect of over 55% in size
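Cell growth measured by CellTiter-Glo luminescence after a minimum 48 h, 37 C compound exposure with 20 nM CPT in Tdp1-knockout DT40 cells stably expressing hTDP1, seeded 400/well; qHTS titration format.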
TDP1 cell noCPT: qHTS for Inhibitors of human tyrosyl-DNA phosphodiesterase 1 (TDP1): qHTS in cells in absence of CPT | 420,000 tested, 15% active | DT40 Tdp1-/- hTDP1 cells, no CPT, ATP luminescence, 48 h | Potency, µM (titrated, usually from 46.2 µM), for the others: top-dose activity change, negative = growth inhibition, hits mostly inhibitors; further: potency means the concentration at half of the fitted maximal effect; on the % scale 0 is the no-effect control and ±100 the full control effect; nearly all actives have a fitted effect of over 55% in size
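No-CPT arm: Tdp1-/-;hTDP1 DT40 cells (400/well) plus compounds, incubated ≥48 hr at 37 °C. Readout CellTiter-Glo luminescence.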
TGFb inhibitor: TGF-b pathway inhibition | Potency, µM (series often up to 46.1 µM), for the others: at the top dose activity, negative = inhibition, actives largely listed as inhibitors | AID 588855 | HepG2 CAGA-GFP TGF-b/SMAD3 reporter, GFP fluorescence, 18 h; TGF-beta stimulated, 500 pg/mL final | 410,000 tested, 1.2% active; further: potency means the concentration at half of the fitted maximal effect; on the % scale 0 is the no-effect control and ±100 the full control effect; nearly all actives have a fitted effect of over 65% in size
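Inhibition was scored as loss of TGF-beta-induced (500 pg/mL final, 18 hours, 37 degrees C) GFP in HEPG2 cells carrying a CAGA-GFP reporter, in DMEM with 1% FBS. Well GFP was summed per cell; Activity was normalised to unstimulated and stimulated DMSO wells, then concentration-response fitting.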
ASM inhibitor: human S-ASM enzyme inhibition. placental ASM, HMU-PC fluorogenic substrate, 60 min. Potency, µM (series often up to 57.5 µM), without a hit: at the highest dose activity change, negative = inhibition, actives largely listed as inhibitors. 340,000 tested, 0.006% active. AID 504937; further: potency means the concentration at half of the fitted maximal effect
Target sequence (P17405 47-631 limits assumed): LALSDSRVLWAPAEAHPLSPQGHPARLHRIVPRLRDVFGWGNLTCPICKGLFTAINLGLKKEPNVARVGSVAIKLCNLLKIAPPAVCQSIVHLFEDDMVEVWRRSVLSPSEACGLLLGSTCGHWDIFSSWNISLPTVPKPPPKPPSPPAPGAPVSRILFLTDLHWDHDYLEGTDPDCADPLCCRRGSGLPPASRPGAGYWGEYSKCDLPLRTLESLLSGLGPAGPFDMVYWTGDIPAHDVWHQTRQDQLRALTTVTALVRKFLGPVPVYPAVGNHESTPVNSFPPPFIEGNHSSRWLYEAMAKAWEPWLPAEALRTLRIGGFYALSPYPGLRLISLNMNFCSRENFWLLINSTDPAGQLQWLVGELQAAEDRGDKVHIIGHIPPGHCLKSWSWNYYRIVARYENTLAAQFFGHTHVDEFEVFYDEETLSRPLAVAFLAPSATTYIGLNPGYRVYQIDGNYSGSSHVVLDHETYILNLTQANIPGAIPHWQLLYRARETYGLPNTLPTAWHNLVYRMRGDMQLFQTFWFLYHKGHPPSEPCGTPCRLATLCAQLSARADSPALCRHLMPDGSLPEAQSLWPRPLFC
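Fluorescence read-out (Ex 386 nm, Em 447 nm) after stopping the reaction at pH 10. Enzyme: ASM from human placenta; substrate HMU-PC0, 9 uM final; 60 min, 37 °C. Compound preincubation 10 min, ambient temperature.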
* = called active by the depositor; ? = inconclusive; . = no result given. Unless noted, the call rests on the fitted dose curve; in most records, active means well fitted curve in the direction sought with a large enough effect; inconclusive means small, poorly fitted or top-dose-only effect, or another doubt; inactive means no such curve, though single readings can be large; an effect the other way counts as inactive or inconclusive.

SMILES | HepG2 viability | IL1B secr inh | DT40 TDP1 CPT | TDP1 cell noCPT | TGFb inhibitor | ASM inhibitor
C=CCC[C@H](Cc1ccc(F)cc1)C(=O)OC[C@H](C)NC(=O)[C@H](CC=C)CC(=O)NCCO | -7% | -11 | ? | ? | 2% | 3%
CNC(=S)NN=C(C)c1ccc(OC)cc1O | -3% | -76* | 0.016µM* | 0.012µM* | ? | 1%
OC[C@@H]1CN(CCN2CCOCC2)C[C@H](n2cnc3c(NCc4ccco4)ncnc32)O1 | 1% | 0 | -5% | -1% | 1% | .
CC(C)NC(=O)N1CCC2(CC1)CCN(S(=O)(=O)c1ccccc1)CC2 | . | . | -6% | -17% | . | .
O=C(CN1CCN(C(C(=O)Nc2ccc(Cl)cc2C(F)(F)F)c2ccccc2)CC1)NC1CC1 (stereo not drawn) | 0% | ? | ? | ? | -6% | 4%
COC(=O)c1ccc(C2NC(c3ccc4c(c3)OCO4)=CC(c3ccccc3O)N2)cc1 (stereo not drawn) | -49% | . | 7.1µM* | 6.3µM* | 11µM* | .
COC(=O)c1cc(S(=O)(=O)Nc2cc(OC)cc(OC)c2)cn1C | -12% | 5 | -27% | ? | -13% | 1%
CC(C)(C)c1ccc(C(=O)N(Cc2ccc(F)cc2)Cc2ccco2)cc1 | -67% | . | ? | ? | -42% | .
Cc1cc(C)cc(NC(=S)/N=C(\N)Nc2nc(C)c3ccccc3n2)c1 | 5% | 2 | 21µM* | 15µM* | ? | -6%
COc1ccc(OC)c(NC(=O)CSc2n[nH]c(-c3ccccc3Cl)n2)c1 | -2% | . | 10µM* | ? | -22% | .
Cn1nc(C(=O)NCc2cccc(Cl)c2)c2c1-c1ccccc1S(=O)(=O)C2 | -2% | 4 | ? | ? | ? | -4%
COc1ccc(-c2nnc(SC(C)C(=O)NCc3ccc4c(c3)OCO4)n2Cc2ccco2)cc1 (stereo not drawn) | 1% | -14 | ? | 15µM* | ? | -1%
CC(C)CCNC(=O)c1ccc(Cn2c(SCC(=O)NC(C)C)nc3ccccc3c2=O)cc1 | -11% | . | ? | ? | 2% | .
CC(/C=N/NC(=O)Cn1cnc2ccccc21)=C\c1ccccc1 | -41% | -3 | 23µM* | ? | ? | ?
COc1nc(-c2ccc(C)cc2)ccc1-c1noc(-c2ccc(C(C)(C)C)cc2)n1 | -27% | . | ? | ? | -19% | .
Nn1c(SCC(=O)NNC(=O)c2ccccc2)nnc1-c1ccccc1F | -1% | 13 | 28% | -4% | 11% | -5%
COc1ccc(C(=O)NCc2ccc3c(c2)CCN3C(=O)c2cccc(C)c2)cc1OC | -9% | . | -9% | -1% | 1% | .
CCCCc1c(C)c(C#N)c2nc3ccccc3n2c1Nc1c(C)n(C)n(-c2ccccc2)c1=O | -8% | -13 | 23µM* | 16µM* | -16% | 3%
Fc1ccc(-c2cn3cc(C(F)(F)F)cc(Cl)c3n2)cc1 | -17% | 20 | -2% | -29% | 0% | -2%
CCOC(=O)c1c(NC(=O)CN2CCCCC2)sc2c1CCC(C=O)=C2Cl | -16% | -21 | 4µM* | 3.5µM* | 1% | -6%
O=[N+]([O-])c1ccc(N2CCOCC2)cc1NCCCO | -2% | -6 | -28% | ? | -5% | -8%
CC(OCCN1CCCC1)(c1ccc(F)cc1)c1ccc(F)cc1 | -30% | -59* | ? | ? | -27% | -1%
COc1ccc(-c2cc(C(=O)N/N=C/c3ccc(OC)c(COCC(F)(F)C(F)F)c3)c3ccccc3n2)c(OC)c1 | 2% | -9 | 5.8µM* | 5.8µM* | -4% | 12%
